Each structure is given as a SMILES string. This is part of a sample that, as a whole, favours compounds with a hit. Of some 83,000 tested, about 20% had one in any assay.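 Growth was measured after 48 h exposure to one concentration of compound in 96-well plates. Values under 10 count as active.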 Unmarked numbers belong to inactive results. Activity calls are given as the source filed them.

This assay concerns U251 CNS. Description: NCI-60 one-dose screen, 48 h (100 = growth as untreated, 0 = no growth, -100 = all killed). As to conditions: 10 µM unless noted. As for the experimental part: Growth inhibition of the U251 human tumor cell line is measured as a screen for anti-cancer activity. Cells are grown in 96 well plates and exposed to the test compound for 48 hours. Compounds are tested at a single concentration, which is 10^-5 M for most compounds. The reported endpoint is percent growth (GI% or GIPRCNT), where numbers from 0 - 100% represent growth inhibition, and numbers from -100% - 0 represent cell death. For example, a value of 40 represents 60% growth inhibition. A value of 0 means no net growth occurred over the course of the experiment. A value of -40 indicates 40% of cells at the beginning of the experiment died by the end of the experiment. A value of -100 means all cells are dead at the end of the experiment.
NCI-60 Human Tumor Cell Lines Screen was performed using the standard one-dose NCI protocol, which is described in more detail at https://dtp.cancer.gov/discovery_development/nci-60/default.htm.
Compounds with GIPRCNT values below 10 were considered active. Activity score was based on GIPRCNT using the following formula: […]
Score is 0 for GIPRCNT values of 100 or above, 50 for GIPRCNT values of 0, and 100 for GIPRCNT values of -100.
With `COc1cc2c(cc1OCCCOc1ccc(-c3cc4ccccc4c4ccccc34)cc1)N=C[C@@H]1CCCN1C2=O`, the growth is -79.3% (active). To `CCC1(c2ccccc2)Oc2ccccc2-n2c(C#N)c3ccccc3c2C1=O` (stereo not given) belongs 96.7%; to `CSc1nnc(C2=CC(=O)c3ccccc3C2=O)n1-c1ccccc1`, 76.5%.

Take `Cc1cc(CC(=O)O)n(C)c1C(=O)c1ccc(Cl)cc1`: the growth was 99.5%. To `Clc1ccccc1[C@@H]1C[C@@H]2Cc3cc(Br)c4ccccc4c3N1O2` belongs 34.4%; to `CC(=O)c1cc(C(=O)c2ccc3c(c2)Sc2ccccc2N3)c2c(C)cc(C)cn12`, 14.6%. Regarding `O=c1ccn(C2OC(CO)C(O)C2F)c(=O)[nH]1` (stereo not given), the growth was 113%. To `O=C(C=C=Nc1ccccc1)C(=O)N=C=Cc1ccccc1` belongs 83.7%; to `CCCCCCC/C(=N\N=C(N)N)c1ccc(O)cc1`, 30.7%. The result for `OCc1nnn(-c2ccccc2)c1CO` reads 104%. The result for `ClC1=C(Cl)C(=C2C(Cl)=C(Cl)C(Cl)=C2Cl)C(Cl)=C1Cl` reads 103%; that for `O=C(Nc1nc2ccccc2s1)c1cc(-c2ccc(F)cc2)n2nc(-c3ccccc3)cc2n1`, 18.2%; that for `Cn1cc(-c2csc(-c3cn(C)c4ncccc34)n2)c2cccnc21`, 96%.

Regarding `CC[C@H](C)C(=O)O[C@H]1C[C@@H](C)C=C2C=C[C@H](C)[C@H](CC[C@@H]3C[C@@H](O)CC(=O)O3)[C@H]21`, the growth is 25.2%.

As to `C/C(=C\CCc1ccsc1)CC/C=C(\C)CCCN1CCN(CCO)CC1`, the growth is 6.55% (active). On to `Fc1ccc([C@@H]2CCNC[C@H]2COc2ccc3c(c2)OCO3)cc1`, for which the growth is 70.3%. The result for `CCOC(=O)c1ccccc1OC(=O)NNc1ccccc1` reads 83.2%; that for `CN1COc2ccc3ccccc3c2C1`, 92%.

With `CCc1[nH]nc(-c2ccc(OC)cc2)c1-c1ccccc1OCCN(CC)CC`, the growth was 96%. With `Nc1ccccc1-c1ccc([N+](=O)[O-])cc1`, the growth was 67.4%. The result for `COc1ccc(-c2oc3cc(O)c(OC)c(O)c3c(=O)c2OC)cc1O` reads 14%; that for `Cc1nn(-c2ccccc2)c(Cl)c1C(CC(=O)c1ccc(Cl)cc1)CC(=O)c1ccc(Cl)cc1`, 82.2%. The result for `COC1CC2CCC(C)C(O)(O2)C(=O)C(=O)N2CCCCC2C(=O)OC(C(C)CC2CCC(O)C(OC)C2)CC(=O)C(C)C=C(C)C(O)C(OC)C(=O)C(C)CC(C)/C=C/C=C/C=C1C` (stereo not given) reads 35.8%. The result for `Clc1ccc(-c2nc(-c3cccs3)no2)c(Cl)c1` reads 90.1%. As for `COc1ccc(/C=C2\COc3ccc(O)c(O)c3C2=O)cc1OC`, the growth was 5.85% (active).

Regarding `COc1ccc(-c2cc(Cc3cccs3)c(=O)n(Cn3cncn3)n2)cc1`, the growth is 97.2%. To `O=C(/C=C/c1ccccc1)CC(c1ccccc1)N1CCOCC1` (stereo not given) belongs 0.707% (active); to `COc1cc(/C=C/C(=O)c2c(-c3ccc(F)cc3)nc3sc(C)nn23)cc(OC)c1OC`, 21.3%; to `O=C(CCc1nnc2sc(Cc3ccccc3Cl)nn12)c1nc2ccccc2[nH]1`, 97%. To `Cc1cc(Cl)ccc1Nc1nc(C(F)(F)F)ccc1C(=O)NCC(=O)N/N=C/c1c(Cl)cccc1Cl` belongs 67.7%; to `O=C(Nc1cccc(-n2cc(-c3ccncc3)c(-c3ccc(O)c(Cl)c3)n2)c1)Nc1ccc(Cl)c(C(F)(F)F)c1`, -64.4% (active). The result for `O=C(CN1CCCCC1)Sc1nnc2sc3ccccc3n12` reads 98.5%. Consider `CC(O)c1nc2c(c(=O)n(C)c(=O)n2C)n1C` (stereo not given), for which the growth was 102%. For the molecule `CC(=O)c1ccc2c3c(n(C)c2c1)CCCC3`, the growth is 102%.

Regarding `COC(=O)CCC1=C(CC(=O)OC)C(C)=N/C1=C\c1[nH]c(-c2ccc[nH]2)cc1OC`, the growth was 26.5%. To `Cn1cnc([N+](=O)[O-])c1S(=O)(=O)Oc1ccc(Cl)cc1` belongs 85.4%; to `C/C(=C\CCc1ccsc1)CC/C=C(\C)CCCN1CCC(CO)CC1`, -3.53% (active). For the molecule `O=C1Nc2ccc(F)cc2/C1=C/c1nc(-c2ccc(F)cc2)n2ccccc12`, the growth is 83.5%. The result for `COc1cc(/C=C/c2nnc(-c3cc(-c4ccccc4)n[nH]3)o2)cc(OC)c1OC` reads 108%; that for `COc1ccc(-c2nn(-c3cccc(Cl)c3)cc2C2CC(c3ccccc3)=NN2C(C)=O)cc1` (stereo not given), 66.7%.

(Values after PubChem BioAssay (NCI).)
